The campaign covered roughly 39,000 compounds. About 3,300 (8.5%) were called active. Only a selection was taken, and actives are over-represented in it overall.
System: HepG2
Assay: cytotoxicity call (relative viability < 0.9)
Conditions: 10 µM

SMILES	cytotoxicity call
C[C@H]1CN([C@@H](C)CO)C(=O)Cc2cc(NC(=O)Nc3ccc(C(F)(F)F)cc3)ccc2O[C@H]1CN(C)S(=O)(=O)c1ccc(Cl)cc1	active
COc1ccc(-c2cc(=O)c3c(O)c(OC)c(OC)c(OC)c3o2)cc1	active
N#C/C(=C\c1ccc(O)c(O)c1)C(N)=O	active
C[C@H](CO)N1C[C@H](C)[C@@H](CN(C)Cc2ccc(C(F)(F)F)cc2)Oc2ccc(NC(=O)Cc3ccccc3)cc2CC1=O	inactive
C[C@H]1CN([C@@H](C)CO)C(=O)c2cc(NC(=O)Nc3ccc4c(c3)OCO4)ccc2O[C@H]1CN(C)Cc1ccc(Oc2ccccc2)cc1	inactive
Nc1ncn(C2OC(CO)C(O)C2O)c(=O)n1 (stereo not drawn)	active
O=C(O)c1cc(O)c2c(c1)C(C1c3cc(C(=O)O)cc(O)c3C(=O)c3c(OC4OC(CO)C(O)C(O)C4O)cccc31)c1cccc(OC3OC(CO)C(O)C(O)C3O)c1C2=O (stereo not drawn)	active
O=C(O[C@@H]1Cc2c(O)cc(O)cc2O[C@@H]1c1cc(O)c(O)c(O)c1-c1c([C@H]2Oc3cc(O)cc(O)c3C[C@H]2O)cc(O)c(O)c1O)c1cc(O)c(O)c(O)c1	inactive
C[C@@H]1CCCCO[C@@H](CN(C)C(=O)Nc2ccc(F)cc2)[C@H](C)CN([C@H](C)CO)C(=O)c2cc(NC(=O)NC3CCCCC3)ccc2O1	inactive
Cc1ccc(S(=O)(=O)N(C)C[C@H]2Oc3ccc(NC(=O)c4ccncc4)cc3C(=O)N([C@H](C)CO)C[C@@H]2C)cc1	inactive
C[C@H]1CCCCO[C@@H](CN(C)Cc2ccc3c(c2)OCO3)[C@@H](C)CN([C@@H](C)CO)C(=O)c2cc(NC(=O)Nc3ccc(C(F)(F)F)cc3)ccc2O1	active
C[C@@H]1CCCCO[C@H](CN(C)C(=O)Nc2ccc(C(F)(F)F)cc2)[C@@H](C)CN([C@@H](C)CO)C(=O)c2cc(NC(=O)c3ccccc3)ccc2O1	inactive
CS(=O)(=O)N1CCCn2c(nc(CNC(=O)CC3CC3)cc2=O)C1	inactive
N=C(N)NCCC[C@@H]1NC(=O)[C@@H](N)CSSC[C@@H](C(=O)O)NC(=O)[C@H](CC(=O)O)NC(=O)[C@@H]2CCCN2C(=O)CNC(=O)[C@H](CCCCN)NC(=O)[C@H](CC(=O)O)NC(=O)CNC1=O	inactive
COc1ccc(S(=O)(=O)Nc2ccc3c(c2)C(=O)N([C@H](C)CO)C[C@@H](C)[C@H](CN(C)C(=O)NC(C)C)O3)cc1	inactive
O=C(C[C@H]1C[C@H]2c3cc(NS(=O)(=O)c4ccc(F)cc4)ccc3O[C@H]2[C@H](CO)O1)NCc1ccccc1	inactive
C[C@H](CO)N1C[C@H](C)[C@H](CN(C)Cc2ccc(Oc3ccccc3)cc2)Oc2ccc(NC(=O)NC3CCCCC3)cc2CC1=O	inactive
CCNc1nc(OCCO)nc(N(C)C)n1	inactive
CC(C)NC(=O)Nc1ccc2c(c1)C(=O)N([C@@H](C)CO)C[C@@H](C)[C@H](CN(C)Cc1ccc(Oc3ccccc3)cc1)O2	inactive
Cn1c(=O)c2c(nc(SCSc3nc4c(c(=O)n(C)c(=O)n4C)n3C)n2C)n(C)c1=O	inactive
COc1ccc(/C=C/C(=O)C=C(O)/C=C/c2ccc(OC)c(OC)c2)cc1OC	inactive
CCN([NH2+][O-])c1ccc(O)c(O)c1	inactive
O=C(O)[C@@H]1CCCCN1	inactive
C[C@@H]1CN([C@@H](C)CO)C(=O)c2cc(NC(=O)Nc3cccc4ccccc34)ccc2O[C@H]1CN(C)Cc1ccc2c(c1)OCO2	inactive
C[C@H]1CCCCO[C@H](CN(C)S(=O)(=O)c2ccc(F)cc2)[C@@H](C)CN([C@@H](C)CO)C(=O)c2cc(NC(=O)c3ccccc3)ccc2O1	active

SMILES	cytotoxicity call
C[C@H]1CCCCO[C@H](CN(C)Cc2ccc(C(F)(F)F)cc2)[C@@H](C)CN([C@@H](C)CO)C(=O)c2cc(NC(=O)Nc3ccc(F)cc3)ccc2O1	active
C[C@H](CO)N1C[C@H](C)[C@@H](CN(C)Cc2ccc3c(c2)OCO3)Oc2ccc(NC(=O)Nc3ccc(C(F)(F)F)cc3)cc2C1=O	active
CCc1nc2ccc(C(=O)Nc3ccc4c(c3)OCC(=O)N4)cn2c1N(CC)Cc1cccc(Br)c1	inactive
COc1cccc(-c2ccc3c(c2)O[C@H](CN(C)C(=O)C2CCC2)[C@H](C)CN([C@H](C)CO)S3(=O)=O)c1	inactive
COCC#Cc1ccc2c(c1)O[C@H](CN(C)C(=O)Nc1ccccc1F)[C@@H](C)CN([C@H](C)CO)S2(=O)=O	inactive
COc1ccc(-c2coc3cc(O)ccc3c2=O)c(OC)c1OC	inactive
C[C@H]1CN([C@@H](C)CO)C(=O)c2cc(C#CCc3ccccc3)cnc2O[C@H]1CN(C)CC1CCOCC1	inactive
C[C@@H]1CCCCO[C@@H](CN(C)Cc2ccc(C(F)(F)F)cc2)[C@@H](C)CN([C@@H](C)CO)C(=O)c2cc(NC(=O)Nc3ccc(C(F)(F)F)cc3)ccc2O1	inactive
CCC(=O)NCc1nn(C)c2c1COCC2	inactive
C[C@@H]1CN([C@@H](C)CO)C(=O)c2cccc(NC(=O)Nc3ccc4c(c3)OCO4)c2O[C@H]1CN(C)S(=O)(=O)c1cn(C)cn1	inactive
COc1ccc(NC(=O)Nc2ccc3c(c2)C(=O)N([C@@H](C)CO)C[C@@H](C)[C@@H](CN(C)CC2CCCCC2)OCCCC[C@@H](C)O3)cc1	active
C[C@@H]1CN([C@H](C)CO)C(=O)c2cccc(NC(=O)c3ccncc3)c2O[C@H]1CN(C)S(=O)(=O)c1cn(C)cn1	inactive
COc1cc(C)ccc1S(=O)(=O)N1[C@@H]2CC[C@@H](C2)[C@H]1c1nc2cccc(OCc3ccc(F)cc3)c2[nH]1	inactive
C[C@@H]1CN([C@@H](C)CO)C(=O)CCCn2nncc2CO[C@H]1CN(C)C(=O)Nc1ccc(C(C)(C)C)cc1	inactive
C[C@H](CO)N1C[C@H](C)[C@@H](CN(C)Cc2ccccc2)OCCCC[C@H](C)Oc2ccc(NC(=O)Nc3ccccc3)cc2C1=O	inactive
COc1ccc(NC(=O)N(C)C[C@@H]2OCCCC[C@H](C)Oc3ccc(NC(=O)c4ccccc4)cc3C(=O)N([C@H](C)CO)C[C@H]2C)cc1	inactive
COc1ccc(S(=O)(=O)N(C)C[C@H]2Oc3c(NC(=O)c4ccncc4)cccc3C(=O)N([C@H](C)CO)C[C@H]2C)cc1	inactive
C[C@@H]1CN([C@@H](C)CO)C(=O)c2cc(NC(=O)Nc3ccc(C(F)(F)F)cc3)ccc2O[C@@H](C)CCCCO[C@H]1CN(C)Cc1ccc(Cl)c(Cl)c1	inactive
COc1ccc(CN(C)C[C@H]2Oc3c(NC(=O)Nc4ccc(C(F)(F)F)cc4)cccc3C(=O)N([C@H](C)CO)C[C@H]2C)cc1	inactive
CC(C)(C)[S@](=O)N1Cc2cc(C(=O)N3CCCCC3)nc(-c3cccc(-c4ccccc4F)c3)c2[C@@H]1CCO	inactive
CN(C)CC(=O)N[C@@H]1CC[C@@H](CCNS(=O)(=O)c2ccccc2)O[C@H]1CO	inactive
Cc1c(C(=O)O)sc(=O)n1C	inactive
COc1ccc(-c2cc(=O)c3c(OC)c(OC)c(OC)cc3o2)cc1OC	inactive
C[C@@H]1CCCCO[C@@H](CN(C)S(=O)(=O)c2ccc(Cl)cc2)[C@@H](C)CN([C@@H](C)CO)C(=O)c2cc(NC(=O)Nc3ccc4c(c3)OCO4)ccc2O1	inactive
C[C@@H]1CCCCO[C@@H](CN(C)Cc2ccc3c(c2)OCO3)[C@H](C)CN([C@@H](C)CO)C(=O)c2cc(NC(=O)Nc3ccc(C(F)(F)F)cc3)ccc2O1	active

SMILES	cytotoxicity call
CC(C)N1C[C@H](CN(C)Cc2ccc(Oc3ccccc3)cc2)Oc2c(NC(=O)c3ccncc3)cccc2C1=O	inactive
C[C@@H]1CCCCO[C@H](CN(C)S(=O)(=O)c2ccccc2)[C@@H](C)CN([C@@H](C)CO)C(=O)c2cc(NC(=O)Nc3ccc4c(c3)OCO4)ccc2O1	inactive
C[C@H](CO)N1C[C@H](C)[C@@H](CN(C)Cc2ccc(C(F)(F)F)cc2)OCCCC[C@H](C)Oc2ccc(NC(=O)Nc3ccc(C(F)(F)F)cc3)cc2C1=O	inactive
C[C@H]1CN([C@@H](C)CO)S(=O)(=O)c2ccc(C#Cc3cccnc3)cc2O[C@@H]1CN(C)C(=O)Nc1ccc2c(c1)OCO2	inactive
COc1ccc(NC(=O)Nc2ccc3c(c2)C(=O)N([C@@H](C)CO)C[C@@H](C)[C@H](CN(C)C(=O)Cc2ccccc2)OCCCC[C@@H](C)O3)cc1	inactive
C[C@@H]1CN([C@@H](C)CO)C(=O)c2cc(NC(=O)Nc3ccccc3)ccc2O[C@@H](C)CCCCO[C@H]1CN(C)Cc1ccncc1	inactive
C[C@@H]1CN([C@@H](C)CO)S(=O)(=O)c2ccc(C3=CCCC3)cc2O[C@@H]1CN(C)C(=O)C1CCOCC1	inactive
C[C@H]1CCCCO[C@H](CN(C)S(=O)(=O)c2ccc(F)cc2)[C@@H](C)CN([C@@H](C)CO)C(=O)c2cc(NC(=O)Cc3ccccc3)ccc2O1	inactive
C[C@@H]1CCCCO[C@@H](CN(C)C(=O)CCC(F)(F)F)[C@H](C)CN([C@H](C)CO)C(=O)c2cc(NS(=O)(=O)c3cccs3)ccc2O1	inactive
C[C@H](CO)N1C[C@H](C)[C@H](CN(C)Cc2ccccc2)Oc2ccc(NC(=O)Nc3cccc4ccccc34)cc2C1=O	inactive
C[C@H]1CN([C@@H](C)CO)C(=O)Cc2cc(NC(=O)C3CC3)ccc2O[C@H]1CN(C)C(=O)Nc1ccccc1	inactive
CN(C)CCC=C1c2ccccc2Sc2ccc(Cl)cc21.Cl	active
Cc1nc(CO)co1	inactive
NNC(=O)Cc1nc2ccccc2[nH]1	inactive
Nc1ccc(O)cc1	active
C[C@H](CO)N1C[C@H](C)[C@H](CN(C)Cc2ccc(C(F)(F)F)cc2)Oc2ccc(NC(=O)Cc3ccccc3)cc2CC1=O	active
COc1cccc(S(=O)(=O)N2C[C@@H](O)COC[C@H]3O[C@@H](CC(=O)N4CCN(c5ccccc5)CC4)CC[C@@H]32)c1	inactive
c1ccc(CNC2CCCCC2)nc1	inactive
Cc1noc(C)c1NC(=O)N(C)C[C@H]1Oc2ccc(NC(=O)Cn3cnnn3)cc2C(=O)N([C@@H](C)CO)C[C@@H]1C	inactive
C[C@@H]1CCCCO[C@H](CN(C)C(=O)NC2CCCCC2)[C@@H](C)CN([C@@H](C)CO)C(=O)c2cc(NC(=O)c3ccncc3)ccc2O1	inactive
Cc1noc(C)c1S(=O)(=O)N(C)C[C@@H]1OCCCC[C@H](C)Oc2ccc(NS(C)(=O)=O)cc2C(=O)N([C@@H](C)CO)C[C@H]1C	inactive
C[C@H](CO)N1C[C@H](C)[C@@H](CN(C)Cc2ccc(-c3ccccc3)cc2)Oc2ccc(NS(=O)(=O)c3cccs3)cc2C1=O	inactive
C[C@H]1CN([C@@H](C)CO)C(=O)c2cccc(NC(=O)C3CC3)c2O[C@H]1CN(C)S(=O)(=O)c1cn(C)cn1	inactive

From the antibiotic and cytotoxicity screens of Wong et al. (2023)
